Measured values published in PubChem BioAssay (NCATS).
Results filed as inconclusive are left out. Calls of active or inactive are those of the source. Calls come from the whole dose curve; as a rule, active = well fitted curve in the direction sought with a large enough effect; inconclusive = small, poorly fitted or top-dose-only effect, or another doubt; inactive = no such curve, though single readings can be large; an effect the other way counts as inactive or inconclusive.

Experiments:
[1] = test system: Zika virus NS2B-NS3 protease (linked construct); experiment: Primary screen NINDS Rhodamine qHTS for Zika virus inhibitors (AID 1347160); note: nearly all actives have a fitted effect of over 55% in size
Method in brief: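 Percent inhibition, normalized to uninhibited and enzyme-free controls, is fitted to a 4-parameter Hill equation. Fluorescence change comes from a 15-min cleavage of 1.5 microM bis-peptide Rhodamine110 substrate by 25 nM linked NS2B-NS3 at room temperature.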

[2] = biological target: Calcium and integrin-binding protein 1 (Homo sapiens) (UniProt Q99828); experiment: Primary qHTS for Identification of Calcium Integrin Binding Protein 1 (CIB1) Competitor (AID 1508620);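 note: GST tagged CIB1 binding a fluorescein labelled alphaIIb integrin peptide tracer; top concentration of the series differs between compounds; % is set by controls: 0 for no effect and ±100 for the full control effect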
Method in brief: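 Fluorescence polarization competition: CIB1-GST (1 uM final) preincubated with compound 15 min at room temperature, then FITC-labeled alphaIIb peptide (100 nM final) added for another 15 min. Polarization read at Ex 480/Em 540.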

[3] = biological target: Glutathione peroxidase 1 (Homo sapiens) (UniProt P07203); experiment: Primary qHTS Assay for Inhibitors of Recombinant Selenoprotein Glutathione Peroxidase 1 (GPX1) (AID 1845191); note: nearly all actives have a fitted effect of over 65% in size; for activity, negative = inhibition: % is set by controls: 0 for no effect and ±100 for the full control effect
Method in brief: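 Recombinant GPX1 (10 nM final) was preincubated with compound for 30 min at room temperature, then reacted with 1 mM GSH, 0.5 mM CHP, 0.5 mM NADPH and 100 nM glutathione reductase; NADPH fluorescence (340/450 nm) was read at 0 and 15 min.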

[4] = biological target: Phospholipid hydroperoxide glutathione peroxidase GPX4 (Homo sapiens) (UniProt P36969); experiment: Primary qHTS Assay for Inhibitors of Recombinant Selenoprotein Glutathione Peroxidase 4 (GPX4) (AID 1845192); note: % is set by controls: 0 for no effect and ±100 for the full control effect; nearly all actives have a fitted effect of over 65% in size
Method in brief: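 GR-coupled readout: 100 nM GR, 1 mM GSH, 0.5 mM NADPH; NADPH fluorescence (ex 340/em 450 nm) read at t=0 and after 15 min RT. GPX4 200 nM, preincubated 30 min with compound; substrate 0.5 mM CHP.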

[5] = biological target: Luciferin 4-monooxygenase (Photinus pyralis) (UniProt P08659); experiment: Primary firefly luciferase (FLuc) qHTS assay for identification of artifact compounds. (AID 1845220); details: outcome: dose series up to 54.1 µM unless noted; note: nearly all actives have a fitted effect of over 60% in size
Method in brief: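 In this counter-screen for luciferase artifacts, test compounds met substrate (10 uM each luciferin and ATP) before 10 nM enzyme started the reaction. Light output was measured 5 min later.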

[6] = test system: Nanoluciferase (engineered Oplophorus gracilirostris luciferase); experiment: Primary Nanoluciferase (NLuc) qHTS assay for identification of artifact compounds. (AID 1845222);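 note: NLuc secreted into diluted conditioned medium of S16 cells; 0% = DMSO and -100% = no enzyme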
Method in brief: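 Using secreted nanoluciferase in S16 culture medium (0.22 um filtered, 1:55 dilution), compounds were preincubated 15 min at RT. Signal was generated with Nano-Glo reagent (1:100) over 5 min.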

[7] = Primary redox qHTS assay for identification of artifact compounds. (AID 1845223); note: potency is the fitted concentration of half-maximal effect;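 for redox activity (% of DA3003): 0% = DMSO and 100% = reference compound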
Method in brief: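 Amplex Red (25 uM) and HRP (250 mU/mL) in HBSS, with compounds for 15 min, then 250 uM DTT for 30 min, room temperature, dark. Fluorescence 525/598 nm read; normalized to DMSO and 10 uM DA3003; Hill fit.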

CRL-7250 = normal cell line; experiment: Cytotoxic Profiling of Annotated Libraries Using Quantitative High-Throughput Screening (AID 1296008); details: Five cell lines viability, CellTiter-Glo ATP luminescence, 48-72 h; max response: active compounds read low; note: nearly all actives have a fitted effect of over 60% in size; note: potency is the fitted concentration of half-maximal effect
Method in brief: (§1)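 Compounds were pin-transferred onto cells and incubated 48 or 72 hr at 37 degree Celsius, 95% humidity. CellTiter-Glo was added, plates sat 10 min at room temperature, then ATP-coupled luminescence was imaged as the viability read-out.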

KB-3-1 = experiment: as above; details: Five cell lines viability, CellTiter-Glo ATP luminescence, 48-72 h; max response: active compounds read low
Method in brief: as §1

JEG-3 = experiment: Primary qHTS to identify gynecologic anti-cancer compounds using libraries of approved drugs and bioactive compounds (AID 1345084); details: Gynecologic cancer cell panel viability, ATPlite luminescence, 48 h; series mostly up to 57.5 µM; note: nearly all actives have a fitted effect of over 55% in size; note: potency is the fitted concentration of half-maximal effect; for activity change, negative = cytotoxicity: % is set by controls: 0 for no effect and ±100 for the full control effect
Method in brief: (§2)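 Cell viability after 48 h drug treatment, ATPlite luminescence readout; five doses.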

[8] = Primary fluorescence-based thiol-reactive (MSTI) qHTS assay for identification of artifact compounds. (AID 1845221);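 note: thiol-reactive compounds lower the probe fluorescence signal; nearly all actives have a fitted effect of over 65% in size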
Method in brief: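 Probe: MSTI 4 uM, PBS pH 7.4, 2% DMSO. Incubation 1 h, RT, light-protected. Readout fluorescence 525/598 nm.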

OV90 = experiment: Primary qHTS to identify gynecologic anti-cancer compounds using libraries of approved drugs and bioactive compounds (AID 1345084); details: Gynecologic cancer cell panel viability, ATPlite luminescence, 48 h; series mostly up to 57.5 µM; note: nearly all actives have a fitted effect of over 55% in size; note: potency is the fitted concentration of half-maximal effect; for activity change, negative = cytotoxicity: % is set by controls: 0 for no effect and ±100 for the full control effect
Method in brief: as §2

Tov112D = experiment: as above; details: Gynecologic cancer cell panel viability, ATPlite luminescence, 48 h; series mostly up to 57.5 µM
Method in brief: as §2

Hek293T = experiment: as above; details: Gynecologic cancer cell panel viability, ATPlite luminescence, 48 h, control line for the selectivity index; series mostly up to 57.5 µM
Method in brief: as §2

PA-1 = experiment: as above; details: Gynecologic cancer cell panel viability, ATPlite luminescence, 48 h; series mostly up to 57.5 µM
Method in brief: as §2

Tov-21-G = experiment: as above; details: Gynecologic cancer cell panel viability, ATPlite luminescence, 48 h; series mostly up to 57.5 µM
Method in brief: as §2

C33A = experiment: as above; details: Gynecologic cancer cell panel viability, ATPlite luminescence, 48 h; series mostly up to 57.5 µM
Method in brief: as §2

CAOV3 = experiment: as above; details: Gynecologic cancer cell panel viability, ATPlite luminescence, 48 h; series mostly up to 57.5 µM
Method in brief: as §2

CASKI = experiment: as above; details: Gynecologic cancer cell panel viability, ATPlite luminescence, 48 h; series mostly up to 57.5 µM
Method in brief: as §2

Es-2 = experiment: as above; details: Gynecologic cancer cell panel viability, ATPlite luminescence, 48 h; series mostly up to 57.5 µM
Method in brief: as §2

Calcium and integrin-binding protein 1 (Homo sapiens), sequence (Q99828 whole entry, looked up): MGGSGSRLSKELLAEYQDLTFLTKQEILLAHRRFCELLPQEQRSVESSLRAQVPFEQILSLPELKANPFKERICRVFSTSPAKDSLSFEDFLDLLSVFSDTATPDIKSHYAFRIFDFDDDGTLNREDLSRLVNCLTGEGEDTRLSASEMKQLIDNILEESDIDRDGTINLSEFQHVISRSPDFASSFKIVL
Phospholipid hydroperoxide glutathione peroxidase GPX4 (Homo sapiens), sequence (P36969 whole entry, looked up): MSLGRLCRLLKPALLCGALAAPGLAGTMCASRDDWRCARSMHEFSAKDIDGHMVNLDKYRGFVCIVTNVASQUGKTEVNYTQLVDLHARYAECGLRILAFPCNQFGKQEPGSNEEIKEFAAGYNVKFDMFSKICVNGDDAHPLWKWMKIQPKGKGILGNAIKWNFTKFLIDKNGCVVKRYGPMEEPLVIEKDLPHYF
Glutathione peroxidase 1 (Homo sapiens), sequence (P07203 whole entry, looked up): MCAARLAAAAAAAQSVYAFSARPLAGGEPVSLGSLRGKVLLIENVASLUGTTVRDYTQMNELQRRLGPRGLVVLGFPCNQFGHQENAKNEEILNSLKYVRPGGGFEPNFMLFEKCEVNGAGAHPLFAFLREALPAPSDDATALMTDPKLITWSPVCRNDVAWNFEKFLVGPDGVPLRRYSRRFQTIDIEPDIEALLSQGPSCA

CC[C@H](O)[C@@H](C)[C@H]1O[C@@H]1C[C@H](C)/C=C/C=C(\C)[C@H]1OC(=O)C[C@H](O)CC[C@@](C)(O)[C@@H](OC(C)=O)/C=C/[C@@H]1C
inactive: Potency [1] | Potency [2] | Potency [3] | Potency [4] | outcome [5] | Potency [6] | Potency [7] | Potency (JEG-3)
active: Potency (CRL-7250) 16.4 nM | Potency (KB-3-1) 5.2 nM

C=C1C(=O)CC2OC2(C)CC2OC(=O)C(=C)C2C(O)C1OC(=O)/C(C)=C\C (configuration not stated)
active: Potency (CRL-7250) 10100 nM
inactive: Potency [1] | Potency [2] | Potency [3] | Potency [4] | outcome [5] | Potency [8] | Potency [6] | Potency [7] | Potency (JEG-3) | Potency (OV90) | Potency (Tov112D)

COc1cc(O)c2c(c1)CCC[C@@H](O)[C@H](O)C(=O)/C=C\C[C@H](C)OC2=O
active: Potency (CRL-7250) 5080 nM | Potency (Hek293T) 11200 nM | Potency (Tov-21-G) 1780 nM
inactive: Potency [1] | Potency [2] | Potency [3] | Potency [4] | outcome [5] | Potency [8] | Potency [6] | Potency (PA-1)

C/C=C(\C)C(=O)OC1CC2C(CC=C3CC(OC4CC(OC)C(OC5CC(OC)C(OC6CC(OC)C(OC7CC(OC)C(O)C(C)O7)C(C)O6)C(C)O5)C(C)O4)CCC32C)C2(O)CCC(C(C)=O)C12C (configuration not stated)
inactive: Potency [1] | Potency [2] | Potency [3] | Potency [4] | activity change, negative = thiol reactive [8] 0.247% [at 11.5 µM] | activity, negative = inhibition [6] 1.71% [at 11.6 µM] | redox activity (% of DA3003) [7] 4.9% [at 11.5 µM] | max response (CRL-7250) -2.08% | outcome (KB-3-1) | activity change, negative = cytotoxicity (C33A) -3.2% [at 11.6 µM] | activity change, negative = cytotoxicity (CAOV3) 3.23% [at 11.6 µM] | activity change, negative = cytotoxicity (CASKI) -11.1% [at 11.6 µM] | activity change, negative = cytotoxicity (Es-2) -0.231% [at 11.6 µM] | activity change, negative = cytotoxicity (Hek293T) -2.97% [at 11.6 µM] | activity change, negative = cytotoxicity (JEG-3) -3.8% [at 11.6 µM] | activity change, negative = cytotoxicity (OV90) -21.5% [at 11.6 µM] | activity change, negative = cytotoxicity (PA-1) -6.71% [at 11.6 µM] | activity change, negative = cytotoxicity (Tov-21-G) 1.18% [at 11.6 µM] | activity change, negative = cytotoxicity (Tov112D) -0.393% [at 11.6 µM]

CC(=O)OC[C@]12[C@H](OC(C)=O)C(=O)[C@@H]3[C@@H](O)[C@@]14O[C@@]3(C)COC(=O)c1cccnc1[C@@H](C)[C@H](C)C(=O)O[C@@H]([C@H](OC(C)=O)[C@@H]2OC(C)=O)[C@]4(C)O
inactive: Potency [1] | Potency [2] | Potency [3] | Potency [4] | outcome [5] | Potency [8] | Potency [6] | Potency [7] | outcome (CRL-7250) | max response (KB-3-1) 7.87% | Potency (C33A) | Potency (CAOV3) | Potency (CASKI) | Potency (Es-2) | Potency (Hek293T) | Potency (JEG-3) | Potency (OV90) | Potency (Tov-21-G) | Potency (Tov112D)

C=C1C2(C)CC3C(C)(O)C4=CC(=O)OC(C)(C)C4=CCC3(C)C13C(=O)OC(C)C3(O)C2=O (configuration not stated)
active: Potency [7] 733 nM
inactive: Potency [1] | outcome [5] | Potency [6] | max response (CRL-7250) -8.29% | max response (KB-3-1) -10.5% | Potency (C33A) | Potency (CAOV3) | Potency (CASKI) | Potency (Es-2) | Potency (Hek293T) | Potency (JEG-3) | Potency (OV90) | Potency (PA-1) | Potency (Tov-21-G) | Potency (Tov112D)

CN(C(=O)C(c1ccccc1)c1ccccc1)[C@H](CN1CC[C@H](O)C1)c1ccccc1
inactive: Potency [1] | Potency [2] | Potency [3] | Potency [4] | outcome [5] | Potency [8] | Potency [6] | Potency [7] | outcome (CRL-7250) | max response (KB-3-1) -3.45% | Potency (C33A) | Potency (CAOV3) | Potency (CASKI) | Potency (Es-2) | Potency (Hek293T) | Potency (JEG-3) | Potency (OV90) | Potency (PA-1) | Potency (Tov-21-G) | Potency (Tov112D)
